Reference: PubChem BioAssay (NCATS)
Values without a mark were called inactive. Records with an inconclusive call do not appear. Entries that show only a call come without a potency. Activity calls are given as the source filed them. Unless noted, calls come from the whole dose curve; as a rule, active = well fitted curve in the direction sought with a large enough effect; inconclusive = small, poorly fitted or top-dose-only effect, or another doubt; inactive = no such curve, though single readings can be large; an effect the other way counts as inactive or inconclusive.

Assays:
[1] = target: Lysosomal acid glucosylceramidase (Homo sapiens) (UniProt P04062); experiment: Glucocerebrosidase-p2 (AID 348; in the data active = potency below about 10 µM; note: potency is the fitted concentration of half-maximal effect); details: purified GBA, blue fluorogenic substrate, 40 min
Chain of Lysosomal acid glucosylceramidase (Homo sapiens) (P04062 whole entry, looked up): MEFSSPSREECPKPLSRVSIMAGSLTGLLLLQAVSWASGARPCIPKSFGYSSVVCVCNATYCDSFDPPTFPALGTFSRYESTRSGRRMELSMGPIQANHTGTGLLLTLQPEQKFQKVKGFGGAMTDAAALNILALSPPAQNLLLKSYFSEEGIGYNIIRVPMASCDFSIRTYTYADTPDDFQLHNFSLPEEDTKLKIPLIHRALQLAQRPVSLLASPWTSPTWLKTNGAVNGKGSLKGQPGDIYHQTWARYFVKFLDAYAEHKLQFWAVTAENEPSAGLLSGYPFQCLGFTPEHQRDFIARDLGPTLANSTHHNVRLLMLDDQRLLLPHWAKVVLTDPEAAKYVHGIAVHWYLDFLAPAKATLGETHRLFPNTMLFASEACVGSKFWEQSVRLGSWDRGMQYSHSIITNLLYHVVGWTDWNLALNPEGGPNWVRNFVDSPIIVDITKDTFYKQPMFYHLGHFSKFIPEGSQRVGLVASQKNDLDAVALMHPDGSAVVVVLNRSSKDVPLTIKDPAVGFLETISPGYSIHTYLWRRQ
In short: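 Normal human glucocerebrosidase (0.2 nM) with blue fluorogenic substrate (80 uM final) in citrate/phosphate pH 5.9 with 10mM sodium taurocholate, 0.01% tween-20; 40 min RT, NaOH/glycine stop; fluorescence Ex 365/Em 440; AC50 from a titration from 0.6 nM upwards.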

[2] = NFAT Signaling Pathway (AID 444; active = well fitted curve in either direction with a large enough effect, not every such curve was filed as active;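 note: carbachol stimulus at about its EC50 of 1 µM final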); details: Jurkat NFAT-bla M1, carbachol, beta-lactamase ratio, 5 h; at 7.69 µM (top of the series) unless noted
In short: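 Read-out: CCF4 FRET ratio (460 nm/530 nm) after 1 h RT dye loading, used for %activity and AC50 from titration series. Cells: Jurkat NFAT-β-lactamase/M1 line, treated with compound plus 1 uM carbachol for 5 h, 37 °C.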

[3] = Stat Signaling Pathway (AID 446; active = well fitted curve in either direction with a large enough effect, not every such curve was filed as active;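 note: ME-180 cervical cancer cells given 40 pM IL-6 alongside compound; SIE-controlled beta-lactamase reporter measured as 460/530 nm FRET emission ratio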); details: ME-180 SIE beta-lactamase reporter, IL-6 stimulated, 5 h; at 7.69 µM (top of the series) unless noted
In short: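 Overnight-plated ME-180 cells bearing a STAT Inducible Element beta-lactamase reporter; 5 h co-exposure to compound and 40 pM IL-6; values normalized to 300 pM IL-6 and 125 nM JAK inhibitor controls.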

[4] = target: Glucocorticoid receptor (Homo sapiens) (UniProt P04150); experiment: GR-GFP Redistribution (AID 450;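 active = compounds whose dose series gives a full or clear partial fitted curve of increased nuclear translocation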; note: potency is the fitted concentration of half-maximal effect); details: U2OS GR-GFP nuclear translocation, laser cytometry, 2 h
Chain of Glucocorticoid receptor (Homo sapiens) (P04150 whole entry, looked up, the tested form may be a part): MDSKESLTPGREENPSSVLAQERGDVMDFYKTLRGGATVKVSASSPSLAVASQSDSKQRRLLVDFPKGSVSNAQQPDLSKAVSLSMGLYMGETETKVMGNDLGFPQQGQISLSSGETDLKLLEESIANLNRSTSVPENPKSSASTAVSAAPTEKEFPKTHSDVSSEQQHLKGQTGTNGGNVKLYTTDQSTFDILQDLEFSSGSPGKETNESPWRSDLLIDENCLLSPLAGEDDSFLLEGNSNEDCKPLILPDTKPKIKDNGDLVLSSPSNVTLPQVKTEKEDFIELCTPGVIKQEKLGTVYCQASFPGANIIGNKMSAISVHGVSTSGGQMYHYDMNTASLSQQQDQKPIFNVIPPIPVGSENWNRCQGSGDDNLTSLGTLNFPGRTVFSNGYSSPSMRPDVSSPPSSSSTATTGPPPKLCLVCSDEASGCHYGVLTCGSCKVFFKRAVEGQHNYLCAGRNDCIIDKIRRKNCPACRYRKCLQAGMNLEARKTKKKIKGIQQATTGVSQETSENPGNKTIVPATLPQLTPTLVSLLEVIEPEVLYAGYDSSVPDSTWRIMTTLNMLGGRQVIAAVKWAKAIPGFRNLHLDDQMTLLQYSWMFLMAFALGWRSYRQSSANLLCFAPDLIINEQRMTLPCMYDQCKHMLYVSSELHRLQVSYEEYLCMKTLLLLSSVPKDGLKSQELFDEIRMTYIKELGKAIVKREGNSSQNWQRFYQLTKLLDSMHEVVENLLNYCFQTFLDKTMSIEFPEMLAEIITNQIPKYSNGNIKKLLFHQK

[5] = target: Glucocorticoid receptor (Homo sapiens) (UniProt P04150); experiment: GR-EFC Redistribution (AID 451; calls by dose curve; note: potency is the fitted concentration of half-maximal effect); details: CHO-K1 GR-EFC translocation, beta-gal luminescence, 2 h
In short: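 Translocation of GR-ED fusion to nuclear EA restores b-gal, read by luminescence after 1 h room-temperature detection. Engineered CHO-K1 biosensor cells, 1,000/well, exposed 2 h at 37 C to titrations up to 46 uM final.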

[6] = target: Mitogen-activated protein kinase 10 (Mus musculus) (UniProt Q61831); experiment: JNK3 AlphaScreen Assay (AID 530; active = well fitted curve in either direction with a large enough effect, not every such curve was filed as active;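 note: kinase came from lysate of stimulated human HepG2 cells; signal reports phosphorylation of biotinylated GST-cJun 1-79 at Ser73 with 10 µM ATP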); details: JNK3 lysate, c-Jun phosphorylation; series mostly up to 57.1 µM
In short: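 qHTS titrations with 15 min compound pre-incubation before adding ATP (10 uM final). Read-out: AlphaScreen of Ser73-phosphorylated biotin-GST-cJun using HepG2 lysate JNK3 activated by IL-1β and TNFα.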

[7] = target: Dual specificity protein kinase CLK4 (Homo sapiens) (UniProt Q9HAZ1); experiment: qHTS Assay for Inhibitors of CDC-like Kinase 4 (Kinase-Glo Assay) (AID 1770); details: recombinant Clk4, Kinase-Glo ATP depletion luminescence; series mostly up to 66.7 µM; note: nearly all actives have a fitted effect of over 65% in size
Chain of Dual specificity protein kinase CLK4 (Homo sapiens) (Q9HAZ1 whole entry, looked up): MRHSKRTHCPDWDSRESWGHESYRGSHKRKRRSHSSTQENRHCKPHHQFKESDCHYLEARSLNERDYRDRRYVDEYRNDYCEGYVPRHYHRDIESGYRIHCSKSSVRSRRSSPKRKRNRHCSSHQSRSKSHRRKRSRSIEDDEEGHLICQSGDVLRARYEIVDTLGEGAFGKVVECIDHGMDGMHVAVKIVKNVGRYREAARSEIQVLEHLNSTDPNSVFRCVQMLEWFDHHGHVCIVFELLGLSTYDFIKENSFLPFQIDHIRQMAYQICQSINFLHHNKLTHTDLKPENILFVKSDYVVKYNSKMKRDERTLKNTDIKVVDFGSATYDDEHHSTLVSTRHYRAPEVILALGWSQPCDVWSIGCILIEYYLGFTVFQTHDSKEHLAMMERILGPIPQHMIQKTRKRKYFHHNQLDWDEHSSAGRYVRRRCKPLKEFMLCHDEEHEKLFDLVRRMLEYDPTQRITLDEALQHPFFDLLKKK
In short: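 25 nM Clk4 with 100 uM RS repeat peptide and 1 uM ATP (final) in Tris pH7.5, 10 mM MgCl2, 4.5 h at room temperature. Remaining ATP measured by Kinase-Glo luciferase luminescence.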

[8] = target: Dual specificity protein kinase CLK4 (Homo sapiens) (UniProt Q9HAZ1); experiment: qHTS Assay for Inhibitors of CDC-like Kinase 4 (ADP-Glo Assay) (AID 1771); details: recombinant CLK4, ADP-Glo luminescence; series mostly up to 80 µM; note: nearly all actives have a fitted effect of over 70% in size
In short: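 ADP production was read by ADP-Glo luminescence after residual ATP depletion, following 1 h room-temperature reaction of 25 nM Clk4, 1 uM ATP and 100 uM RS peptide with MgCl2, EGTA, DTT and Triton X-100.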

[9] = target: Dual specificity protein kinase CLK4 (Homo sapiens) (UniProt Q9HAZ1); experiment: qHTS Assay for Inhibitors of CDC-like Kinase 4 (ADP-FP Assay) (AID 1795); details: Transcreener ADP fluorescence polarization; series mostly up to 50 µM;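 note: recombinant human CLK4 phosphorylating RS repeat peptide at 1 µM ATP; nearly all actives have a fitted effect of over 60% in size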
In short: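 Recombinant Clk4 (6.25 nM) phosphorylated 100 uM RS repeat peptide with 1 uM ATP in 25 mM Tris pH 7.5, 10 mM MgCl2, 0.5 mM EGTA, 2.5 mM DTT, 0.01% Triton X-100 for 1 h. ADP was detected by Transcreener ADP2 competitive fluorescence polarization after 30 min at room temperature.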

[10] = target: Ubiquitin carboxyl-terminal hydrolase 1 (Homo sapiens) (UniProt O94782); experiment: Inhibitors of USP1/UAF1: Pilot qHTS (AID 504865); details: purified USP1/UAF1, Ub-rhodamine cleavage fluorescence; series mostly up to 54.9 µM;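 note: rhodamine fluorescence freed from ubiquitin-rhodamine substrate followed over time; top concentration of the series differs between compounds; nearly all actives have a fitted effect of over 35% in size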
Chain of Ubiquitin carboxyl-terminal hydrolase 1 (Homo sapiens) (O94782 whole entry, looked up): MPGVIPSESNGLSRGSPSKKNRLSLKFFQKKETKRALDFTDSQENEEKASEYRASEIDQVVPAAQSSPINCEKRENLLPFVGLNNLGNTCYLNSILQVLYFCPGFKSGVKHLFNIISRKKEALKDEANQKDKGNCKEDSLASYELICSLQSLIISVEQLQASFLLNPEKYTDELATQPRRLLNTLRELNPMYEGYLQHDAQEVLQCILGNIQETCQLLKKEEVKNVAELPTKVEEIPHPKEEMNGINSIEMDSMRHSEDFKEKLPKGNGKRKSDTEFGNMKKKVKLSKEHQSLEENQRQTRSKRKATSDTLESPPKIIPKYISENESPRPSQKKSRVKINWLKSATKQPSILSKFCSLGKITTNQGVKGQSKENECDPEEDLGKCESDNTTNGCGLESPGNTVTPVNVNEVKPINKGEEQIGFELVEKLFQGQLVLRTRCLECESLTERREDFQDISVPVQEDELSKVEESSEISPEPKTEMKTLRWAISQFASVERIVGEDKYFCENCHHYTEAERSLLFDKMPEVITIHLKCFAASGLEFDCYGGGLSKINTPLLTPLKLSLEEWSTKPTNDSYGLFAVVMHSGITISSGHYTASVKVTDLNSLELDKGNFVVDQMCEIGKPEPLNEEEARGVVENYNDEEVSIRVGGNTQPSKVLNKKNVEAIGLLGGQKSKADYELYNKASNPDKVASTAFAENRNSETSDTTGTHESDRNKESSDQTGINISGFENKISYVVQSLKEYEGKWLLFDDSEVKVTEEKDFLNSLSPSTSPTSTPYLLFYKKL
In short: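 USP1/UAF1 complex at 1 nM preincubated 15 min at room temperature with compound, then Ub-Rho substrate added at 150 nM final. Fluorescence (480/540 nm) read kinetically in 50 mM HEPES pH 7.8, 0.5 mM EDTA, 1 mM TCEP, 0.1 mg/ml BSA, 0.01% Tween-20.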

[11] = Primary qHTS for small molecule stabilizers of the endoplasmic reticulum resident proteome: Secreted ER Calcium Modulated Protein (SERCaMP) assay (AID 1508630); details: SH-SY5Y GLuc-SERCaMP (Gaussia luciferase released on ER calcium loss) secretion, thapsigargin, luminescence; series mostly up to 38.4 µM
In short: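 The SH-SY5Y reporter protocol was run at 3 concentrations up to 38.3 uM (primary) or 11 concentrations (follow-up): 16 h compound, 100 nM thapsigargin for 4 h, then extracellular luciferase luminescence.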

[12] = AP1 Signaling Pathway (AID 357; active = well fitted curve in either direction with a large enough effect, not every such curve was filed as active;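 note: ME-180 reporter cells stimulated with EGF at its EC50 level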); details: ME-180 AP-1-bla reporter, EGF-induced, beta-lactamase ratio, 5 h; at 7.69 µM (top of the series) unless noted
In short: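 Titration-series screen for positive or negative modulators of EC50 EGF-induced signaling in ME-180 cells carrying an AP-1-driven beta-lactamase reporter. After 5 hours at 37 degrees Celsius, CCF4 460nm/530nm emission ratio gave %Activity; AC50 values derived.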

[13] = target: Cytochrome P450 1A2 (Homo sapiens) (UniProt P05177); experiment: p450-cyp1a2 (AID 410; calls by dose curve; note: potency is the fitted concentration of half-maximal effect); details: recombinant CYP1A2, luciferin-ME demethylation, luminescence; series mostly up to 57 µM
Chain of Cytochrome P450 1A2 (Homo sapiens) (P05177 whole entry, looked up): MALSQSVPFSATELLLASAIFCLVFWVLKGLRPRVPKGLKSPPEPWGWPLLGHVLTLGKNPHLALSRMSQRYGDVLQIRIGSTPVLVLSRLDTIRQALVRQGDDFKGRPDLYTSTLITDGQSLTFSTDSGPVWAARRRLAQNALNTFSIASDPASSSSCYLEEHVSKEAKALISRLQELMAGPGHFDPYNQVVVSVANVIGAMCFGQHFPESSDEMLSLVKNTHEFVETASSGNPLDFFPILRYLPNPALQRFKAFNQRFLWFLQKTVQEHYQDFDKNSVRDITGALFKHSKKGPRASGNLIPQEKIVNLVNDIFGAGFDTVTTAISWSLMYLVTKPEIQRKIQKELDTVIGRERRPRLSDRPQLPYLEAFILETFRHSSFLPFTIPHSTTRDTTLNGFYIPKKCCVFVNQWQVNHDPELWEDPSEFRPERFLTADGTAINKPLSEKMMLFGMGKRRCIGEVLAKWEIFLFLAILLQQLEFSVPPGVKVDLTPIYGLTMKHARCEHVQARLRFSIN
In short: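 Luminescent demethylation readout: Luciferin-ME (100uM, equal to Km) turned over by 20nM CYP1A2 for 60 min at room temperature after NADPH regeneration addition, following 10 min compound preincubation. Normalization used 57 uM furafylline as full inhibition.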

[14] = target: 3',5'-cyclic-AMP phosphodiesterase 4B (Homo sapiens) (UniProt Q07343); experiment: qHTS Assay for Inhibitors of PDE-IV (AID 607; active = well fitted activation curve with a large enough effect in the main read-out, with a control signal flat, not every such curve was filed as active); details: HEK293 ACTOne CNG channel cells, membrane potential fluorescence; series mostly up to 22.9 µM
Chain of 3',5'-cyclic-AMP phosphodiesterase 4B (Homo sapiens) (Q07343 whole entry, looked up): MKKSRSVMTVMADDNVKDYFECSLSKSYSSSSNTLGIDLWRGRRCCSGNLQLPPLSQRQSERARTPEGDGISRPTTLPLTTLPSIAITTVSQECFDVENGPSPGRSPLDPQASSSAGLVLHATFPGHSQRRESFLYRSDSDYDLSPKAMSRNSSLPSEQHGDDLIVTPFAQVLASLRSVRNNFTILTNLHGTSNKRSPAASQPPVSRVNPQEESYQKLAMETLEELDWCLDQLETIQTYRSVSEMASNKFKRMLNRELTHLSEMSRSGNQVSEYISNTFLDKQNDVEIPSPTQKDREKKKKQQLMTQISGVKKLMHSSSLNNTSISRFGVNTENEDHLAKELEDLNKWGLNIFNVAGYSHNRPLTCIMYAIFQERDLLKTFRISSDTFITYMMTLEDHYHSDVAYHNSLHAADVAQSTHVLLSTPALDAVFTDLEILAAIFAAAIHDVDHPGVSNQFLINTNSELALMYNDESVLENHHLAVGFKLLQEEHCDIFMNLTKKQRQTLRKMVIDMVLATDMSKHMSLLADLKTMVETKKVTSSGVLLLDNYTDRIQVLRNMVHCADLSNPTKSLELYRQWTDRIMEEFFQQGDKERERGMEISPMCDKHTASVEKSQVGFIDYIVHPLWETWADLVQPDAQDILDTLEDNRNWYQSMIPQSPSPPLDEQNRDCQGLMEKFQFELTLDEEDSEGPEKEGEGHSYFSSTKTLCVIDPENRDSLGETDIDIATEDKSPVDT
In short: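 Live HEK293 cells with a modified cyclic nucleotide-gated (CNG) channel report intracellular cAMP via membrane-potential dye fluorescence (ex 535/em 590 nm). Endogenous PDE-IV was targeted. Compounds were tested at up to 22.9 uM final; RO 20-1724 100 uM served as control.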

[15] = target: Cytochrome P450 3A4 (Homo sapiens) (UniProt P08684); experiment: qHTS Assay for Inhibitors and Substrates of Cytochrome P450 3A4 (AID 884); details: recombinant CYP3A4, Luciferin-PPXE luminescence; series mostly up to 57.1 µM; note: potency is the fitted concentration of half-maximal effect; nearly all actives have a fitted effect of over 50% in size
Chain of Cytochrome P450 3A4 (Homo sapiens) (P08684 whole entry, looked up): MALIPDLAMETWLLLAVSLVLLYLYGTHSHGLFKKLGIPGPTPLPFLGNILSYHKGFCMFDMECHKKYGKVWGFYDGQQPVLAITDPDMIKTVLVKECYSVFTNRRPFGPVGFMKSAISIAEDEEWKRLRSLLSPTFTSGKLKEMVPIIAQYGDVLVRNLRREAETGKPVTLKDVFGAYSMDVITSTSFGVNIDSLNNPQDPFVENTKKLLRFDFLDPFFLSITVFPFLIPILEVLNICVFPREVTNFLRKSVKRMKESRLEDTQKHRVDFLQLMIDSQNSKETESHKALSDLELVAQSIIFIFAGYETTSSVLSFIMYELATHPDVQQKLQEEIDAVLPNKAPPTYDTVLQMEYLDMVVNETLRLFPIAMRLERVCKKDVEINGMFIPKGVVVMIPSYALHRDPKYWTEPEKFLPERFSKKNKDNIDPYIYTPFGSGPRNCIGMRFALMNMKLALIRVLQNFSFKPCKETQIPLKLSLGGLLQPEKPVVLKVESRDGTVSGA
In short: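 Luminescent readout of luciferin produced by CYP3A4 (20 nM) dealkylation of Luciferin-PPXE, 25 uM (its KM). NADPH-driven reaction ran 60 min at RT after 10 min compound preincubation; data scaled to 57 uM ketoconazole as 100% inhibition.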

[16] = target: Cytochrome P450 3A4 (Homo sapiens) (UniProt P08684); experiment: qHTS Assay for Activators of Cytochrome P450 3A4 (AID 885); details: recombinant CYP3A4, Luciferin-PPXE luminescence, 60 min; series mostly up to 57.1 µM; note: nearly all actives have a fitted effect of over 65% in size
In short: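 Using 20nM recombinant human CYP3A4 in potassium phosphate (200mM), substrate Luciferin-PPXE at 25uM, luminescent luciferin detection followed a 60-min RT NADPH reaction; data scaled to 57 uM ketoconazole.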

[17] = target: Cytochrome P450 2C19 (Homo sapiens) (UniProt P33261); experiment: qHTS Assay for Inhibitors and Substrates of Cytochrome P450 2C19 (AID 899); details: recombinant CYP2C19, luciferin-H EGE luminescence; series mostly up to 57.1 µM; note: potency is the fitted concentration of half-maximal effect; nearly all actives have a fitted effect of over 60% in size
Chain of Cytochrome P450 2C19 (Homo sapiens) (P33261 whole entry, looked up): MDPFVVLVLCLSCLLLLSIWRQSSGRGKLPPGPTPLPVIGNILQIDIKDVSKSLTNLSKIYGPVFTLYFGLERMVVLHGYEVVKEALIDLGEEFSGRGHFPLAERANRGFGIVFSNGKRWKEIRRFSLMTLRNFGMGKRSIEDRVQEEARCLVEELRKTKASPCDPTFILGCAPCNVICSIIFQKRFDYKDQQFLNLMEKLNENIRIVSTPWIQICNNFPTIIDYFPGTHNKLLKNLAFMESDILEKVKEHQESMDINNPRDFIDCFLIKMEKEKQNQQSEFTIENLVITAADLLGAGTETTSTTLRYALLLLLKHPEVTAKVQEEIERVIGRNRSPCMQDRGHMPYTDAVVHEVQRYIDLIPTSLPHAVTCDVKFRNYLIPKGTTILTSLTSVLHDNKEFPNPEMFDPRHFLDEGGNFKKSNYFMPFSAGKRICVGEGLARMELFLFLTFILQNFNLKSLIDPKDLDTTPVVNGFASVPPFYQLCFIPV
In short: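 Reactions contain 5nM enzyme, 10uM Luciferin-H EGE (KM) and 50mM KPO4; compound preincubates 10 min at 37C, NADPH regeneration starts turnover for 60 min. Luminescence after detection reagent gives activity.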

[18] = qHTS Assay for Identification of Small Molecule Agonists for Hypoxia Response Element Signaling Pathway (AID 914; active = well fitted activation curve with a large enough effect in the signal ratio, with a control signal flat, not every such curve was filed as active; the % refers to the signal ratio; note: potency is the fitted concentration of half-maximal effect); details: ME-180 (cervical carcinoma) HRE-bla reporter, beta-lactamase ratio, CoCl2, 17 h; activation: active compounds read high
In short: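 AC50 values come from titration-series %Activity, taken as the 460/530nm ratio of CCF4 fluorescence (excitation 405nm). CellSensor HRE-bla ME-180 cells were treated 17 hours at 37 C with compound plus an EC50 level of CoCl2.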

SMILES | Potency [1] [µM] | activity change, negative = inhibition [2] | activity, negative = inhibition [3] [%] | Potency [4] [µM] | Potency [5] [µM] | Potency [6] | Potency [7] | Potency [8] | Potency [9] | Potency [10] | outcome [11] | activity change, negative = inhibition [12] [%] | Potency [13] | Potency [14] | Potency [15] | Potency [16] | Potency [17] | Potency [18]
CN(C)c1ncc2nc(-c3cccc(C#N)c3)c(=O)n(C)c2n1 | > 11.4 | 5.54% | -1.63 | > 9.22 | > 46 | inactive | inactive | inactive | inactive | inactive | inactive | – | – | – | – | – | – | –
CN(Cc1ccco1)c1ncncc1-c1ccccc1C(F)(F)F | – | – | -2.15 | > 46 | > 46 | inactive | inactive | inactive | inactive | inactive | inactive | 13.8 | 12.6 µM (active) | inactive | 1.26 µM (active) | inactive | 3.98 µM (active) | –
COc1ccc(-n2c(=O)c(CCc3ccccc3)nc3cnc(N4CCOCC4)nc32)cc1 | – | -7.5% | -13.2 | > 9.22 | > 46 | – | inactive | inactive | inactive | inactive | inactive | -17 | 15.8 µM (active) | inactive | – | inactive | – | –
N#CCCn1c(=O)c(-c2ccc(Cl)cc2)nc2cnc(N3CCNCC3)nc21 | > 11.4 | – | – | – | > 46 | inactive | inactive | inactive | inactive | inactive | inactive | – | – | inactive | – | inactive | – | –
CCNc1ncc2nc(-c3ccc(F)cc3)c(=O)n(C)c2n1 | – | -26% | -0.235 | > 9.22 | > 46 | inactive | inactive | inactive | inactive | inactive | inactive | -8.75 | 0.501 µM (active) | inactive | – | – | – | –
CN1CCN(c2ncc3nc(-c4cn(C)c5ccccc45)c(=O)n(Cc4cccs4)c3n2)CC1 | > 11.4 | 3.65% | – | > 9.22 | > 46 | – | inactive | inactive | inactive | inactive | inactive | – | – | inactive | – | – | – | 2.51 µM (active)
O=c1c(-c2ccc(Cl)cc2)nc2cnc(N3CCNCC3)nc2n1-c1ccccc1 | > 11.4 | 153% [activator] (active) | – | > 9.22 | > 46 | – | inactive | inactive | inactive | inactive | inactive | – | – | inactive | – | inactive | – | –
